Assay outcomes: PubChem BioAssay, several laboratories
Rows were chosen to be rich in hits. Some 1.3% of all compounds tested hit in one or more screens of this group.
ADAM17 inh: inhibits human ADAM17. P78536. recombinant ADAM17, EDANS/DABCYL FRET peptide cleavage. inhibition, % at 6.95 µM. actives 0.83% (n = 370,000). AID 720648;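 active = inhibition above the mean of compounds lying between control limits plus 3 SD, set per campaign, cut at about 8.5% in these data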
GC-B act: GC-B (human) receptor activation. AID 1920062. HEK293-GC-B cells, CNP EC30, cGMP TR-FRET; 0% at EC30 CNP, 100% saturating CNP. actives 0.11% (n = 370,000). activation, % at 10 µM. P20594;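 active = activation at 10 µM reaching about 35% in either raw or pattern-adjusted values, limit read from the data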
GC-A act: GC-A (human) enzyme activation; P16066; AID 1671463; activation, % at 10 µM; actives 0.14% (n = 370,000); HEK293 GC-A cells, cGMP TR-FRET, EC30 ANP; 0% at EC30 ANP, 100% saturating ANP; in the data active = activation above about 40%
Target sequence (P16066 whole entry, looked up): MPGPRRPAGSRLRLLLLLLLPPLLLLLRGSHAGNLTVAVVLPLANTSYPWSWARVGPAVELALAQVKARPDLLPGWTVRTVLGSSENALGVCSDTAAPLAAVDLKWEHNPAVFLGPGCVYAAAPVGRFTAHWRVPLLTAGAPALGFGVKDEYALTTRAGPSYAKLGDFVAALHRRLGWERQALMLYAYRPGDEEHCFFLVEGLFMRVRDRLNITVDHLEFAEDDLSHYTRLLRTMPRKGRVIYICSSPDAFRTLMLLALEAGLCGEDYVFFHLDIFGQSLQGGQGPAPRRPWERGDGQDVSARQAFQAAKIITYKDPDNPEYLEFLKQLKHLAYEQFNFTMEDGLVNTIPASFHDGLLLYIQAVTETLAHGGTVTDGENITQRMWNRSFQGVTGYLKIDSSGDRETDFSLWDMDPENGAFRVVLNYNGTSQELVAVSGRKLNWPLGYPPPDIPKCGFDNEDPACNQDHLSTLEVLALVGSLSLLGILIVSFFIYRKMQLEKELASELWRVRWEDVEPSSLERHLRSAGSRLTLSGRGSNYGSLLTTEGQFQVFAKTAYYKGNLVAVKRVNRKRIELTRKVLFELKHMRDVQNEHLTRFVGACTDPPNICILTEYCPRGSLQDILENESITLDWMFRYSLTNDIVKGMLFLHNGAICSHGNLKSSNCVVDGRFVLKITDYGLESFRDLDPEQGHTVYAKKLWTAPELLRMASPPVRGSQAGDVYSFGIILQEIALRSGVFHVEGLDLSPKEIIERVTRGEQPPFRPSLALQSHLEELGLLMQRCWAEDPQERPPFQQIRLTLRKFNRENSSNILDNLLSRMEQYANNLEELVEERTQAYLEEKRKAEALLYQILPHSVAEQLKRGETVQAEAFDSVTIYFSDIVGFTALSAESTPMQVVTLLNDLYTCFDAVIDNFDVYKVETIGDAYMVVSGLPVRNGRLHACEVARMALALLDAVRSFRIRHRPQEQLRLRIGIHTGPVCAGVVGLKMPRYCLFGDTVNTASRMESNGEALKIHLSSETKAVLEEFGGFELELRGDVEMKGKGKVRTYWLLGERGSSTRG
ADAM10 inh: ADAM10 inhibition, QFRET primary screen. O14672. recombinant ADAM10, EDANS/DABCYL FRET peptide cleavage, 3 h. inhibition, % at 7 µM. actives 0.62% (n = 370,000). AID 720582;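 active = inhibition above a per-campaign cutoff equal to the mean of compounds falling between control-based bounds plus 3 SD, cut at about 20% in these data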
ADAM10 counter: ADAM10 inhibition, counter-screen for ADAM17 exosite hits; shares compounds with ADAM17 inh; recombinant ADAM10, EDANS/DABCYL FRET peptide cleavage, 3 h; inhibition, % at 6.95 µM; actives 47% (n = 2,900); AID 743256;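 active = mean inhibition over the triplicate runs exceeds the activity threshold set in the earlier primary screen, cut at about 20% in these data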
ADAM17 confirm: confirmation of inhibitors of human ADAM17. shares compounds with ADAM17 inh. recombinant ADAM17, EDANS/DABCYL QFRET peptide cleavage. inhibition, % at 6.95 µM. actives 65% (n = 2,900). AID 743257;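 active = mean inhibition across replicates above the hit cutoff set in the primary screen, cut at about 8.5% in these data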
Hits are given with their value.

Screening Cc1ccccc1OCCC(=O)OCC(=O)Nc1cc(S(=O)(=O)N2CCOCC2)ccc1Cl returned ADAM17 inh 10.7, GC-B act inactive, GC-A act inactive, ADAM10 inh inactive, ADAM10 counter inactive and ADAM17 confirm inactive.
For COc1ccc(N2C(=O)C3C(C2=O)C3(c2ccccc2)c2ccccc2)cc1 (centres undefined) the results were ADAM17 inh 13, GC-B act inactive, GC-A act inactive, ADAM10 inh inactive, ADAM10 counter inactive and ADAM17 confirm inactive.
Screening COc1cccc(N)c1 returned ADAM17 inh inactive, GC-B act inactive, GC-A act inactive and ADAM10 inh inactive.
For O=C1NC[C@H](CCCCN2C[C@H](Cc3ccccc3)N(CCC3CCCCC3)C(=O)C2=O)N(CCc2ccccc2)C1=O the results were ADAM17 inh inactive, GC-B act inactive, GC-A act inactive and ADAM10 inh inactive.
COCCCNC(=O)C[C@H]1C[C@@]2(C(=O)OC)C(=C[C@H](C(C)C)O[C@@H]2C2CC2)N(CCC2=CCCCC2)C1=O was read as ADAM17 inh inactive, GC-B act inactive, GC-A act inactive and ADAM10 inh inactive.
For CCOc1ccc(C(=O)Nc2nnc(C3=COCCO3)o2)cc1 the results were ADAM17 inh inactive, GC-B act inactive, GC-A act inactive and ADAM10 inh inactive.
Screening c1ccc(-c2cc3c(N4CCN(c5ccccc5)CC4)ncnc3s2)cc1 returned ADAM17 inh inactive, GC-B act inactive, GC-A act inactive and ADAM10 inh inactive.
COc1ccccc1NC(=O)c1ccc(Cl)c(S(=O)(=O)N2CCCCC2)c1 was read as ADAM17 inh 10.1, GC-B act inactive, GC-A act inactive, ADAM10 inh inactive, ADAM10 counter inactive and ADAM17 confirm inactive.
For Cc1cccc(N2CCN(c3ccc(N4C(=O)CCCC4=O)cc3[N+](=O)[O-])CC2)c1C the results were ADAM17 inh 14, GC-B act inactive, GC-A act inactive, ADAM10 inh inactive, ADAM10 counter inactive and ADAM17 confirm inactive.
`CC1=CC(C)(C)N2C(=O)C3(SCC(=O)N3c3ccc(F)cc3)c3cc(C)cc1c32` (centres undefined) gave ADAM17 inh 9.5, GC-B act inactive, GC-A act inactive, ADAM10 inh inactive, ADAM10 counter 21 and ADAM17 confirm 12.
Screening CCCc1cn(-c2ccc3c(c2)[C@@]2(CC(=O)N(C)C2c2ccccc2)C(=O)N3CC(C)C)nn1 (some centres undefined) returned ADAM17 inh inactive, GC-B act inactive, GC-A act inactive and ADAM10 inh inactive.
N#Cc1cccc(NC(=O)O[C@@H]2CC[C@@]34CCCN3C(=O)CCC[C@H]4C2)c1 was read as ADAM17 inh inactive, GC-B act inactive, GC-A act inactive and ADAM10 inh inactive.
For O=C(CN1CCN(c2cccc(C(F)(F)F)c2)CC1)Nc1cccc(C(F)(F)F)c1 the results were ADAM17 inh 8.8, GC-B act inactive, GC-A act inactive, ADAM10 inh inactive, ADAM10 counter 24.3 and ADAM17 confirm 11.8.
Cc1cccc(C)c1NC(=O)C1C2C=CC(C2)C1C(=O)NCc1ccccn1 (centres undefined) was read as ADAM17 inh inactive, GC-B act inactive, GC-A act inactive and ADAM10 inh inactive.
`CCNc1nc(C)nc2c1cnn2C` gave ADAM17 inh inactive, GC-B act inactive, GC-A act inactive and ADAM10 inh inactive.
For COc1cc(NC2c3ccccc3C(=O)N2Cc2ccccc2Cl)cc(OC)c1 (centres undefined) the results were ADAM17 inh inactive, GC-B act inactive, GC-A act inactive and ADAM10 inh inactive.
Screening O=C(O)C1C2CCC(C2)C1C(=O)N1CCCC1 (centres undefined) returned ADAM17 inh inactive, GC-B act inactive, GC-A act inactive and ADAM10 inh inactive.
For CC(C)c1ccc(NC(=O)C2CCCN(S(=O)(=O)c3ccc4c(c3)C(C)(C)C(=O)N4C)C2)cc1 (centres undefined) the results were ADAM17 inh 9.6, GC-B act inactive, GC-A act inactive, ADAM10 inh inactive, ADAM10 counter inactive and ADAM17 confirm 8.8.
Screening CN1CCN(C(c2ccccn2)c2cc(Cl)c3cccnc3c2O)CC1 (centres undefined) returned ADAM17 inh 17.8, GC-B act inactive, GC-A act inactive, ADAM10 inh inactive, ADAM10 counter 42.9 and ADAM17 confirm 45.4.
Screening Nc1cc(OC(=O)c2cccs2)nn1S(=O)(=O)c1ccccc1 returned ADAM17 inh inactive, GC-B act inactive, GC-A act inactive and ADAM10 inh inactive.
Screening N=C1/C(=C/c2cccn2CCOc2ccccc2)C(=O)N=C2SC=C(c3ccccc3)N12 returned ADAM17 inh 9.7, GC-B act inactive, GC-A act inactive, ADAM10 inh inactive, ADAM10 counter inactive and ADAM17 confirm 13.8.
For COc1ccc(CNC(=O)C2(CC3CC(c4ccccc4)=NO3)CCN(C(=O)C3(C)CC3)CC2)cc1 (centres undefined) the results were ADAM17 inh 8.7, GC-B act inactive, GC-A act inactive, ADAM10 inh inactive, ADAM10 counter inactive and ADAM17 confirm inactive.
For CCC(=O)Nc1nnc(C)s1 the results were ADAM17 inh 11.7, GC-B act inactive, GC-A act inactive, ADAM10 inh inactive, ADAM10 counter inactive and ADAM17 confirm inactive.
Screening COC(=O)C1CN(C2CC2)CCS(=O)(=O)N1Cc1cn(Cc2ccc(C)cc2)nn1 (centres undefined) returned ADAM17 inh inactive, GC-B act inactive, GC-A act inactive and ADAM10 inh inactive.
`COc1cc(CNn2cn[nH]c2=S)cc(Cl)c1OCc1ccc(F)cc1` gave ADAM17 inh inactive, GC-B act inactive, GC-A act inactive and ADAM10 inh inactive.
CCc1cc(/C(Cc2ccc3ccccc3n2)=N\O)c(O)cc1O was read as ADAM17 inh 9.2, GC-B act inactive, GC-A act inactive, ADAM10 inh inactive, ADAM10 counter 29.7 and ADAM17 confirm 21.7.
Screening Cc1cc(Cl)ccc1NC(=O)COC(=O)c1cc([N+](=O)[O-])ccc1N1CCOCC1 returned ADAM17 inh inactive, GC-B act inactive, GC-A act inactive and ADAM10 inh inactive.
CC1CC(C)CN(C(=O)COC(=O)COc2ccccc2C#N)C1 (centres undefined) was read as ADAM17 inh 9.7, GC-B act inactive, GC-A act inactive, ADAM10 inh inactive, ADAM10 counter 22 and ADAM17 confirm 11.
CCN1C(=O)[C@H]2[C@@H](c3ccc(C)cc3)N[C@]3(CCCN(Cc4ccc(C(F)(F)F)cc4)C3=O)[C@H]2C1=O was read as ADAM17 inh inactive, GC-B act inactive, GC-A act inactive and ADAM10 inh inactive.
Screening O=C(/C=C(/c1ccc(Cl)cc1)n1cncn1)c1ccccc1 returned ADAM17 inh 9.7, GC-B act inactive, GC-A act inactive, ADAM10 inh inactive, ADAM10 counter inactive and ADAM17 confirm inactive.
For CCN(CC)C(=O)C1=C(C)N(Cc2ccc(C(C)(C)C)cc2)C(=O)C(CC(=O)NC(c2ccccc2)c2ccccc2)C1 (centres undefined) the results were ADAM17 inh 9.3, GC-B act inactive, GC-A act inactive, ADAM10 inh inactive, ADAM10 counter 26.5 and ADAM17 confirm 13.2.
